# Results taken from PubChem BioAssay (NCI).
# The panel holds about 79,000 compounds, 15% with a hit somewhere; the sample as a whole holds those more often. Values without a mark were called inactive. Activity calls are given as the source filed them. Rule as the data show it: active = growth inhibition above about 70%; inactive = the rest.
# How the values were obtained:
# [1] = NCI Yeast Anticancer Drug Screen. Data for the rad52 strain (AID 147);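 also: 0% = growth of vehicle-treated control cultures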; conditions: S. cerevisiae rad52 mutant growth inhibition, active compounds read high
# Method in brief: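 DNA repair-defective yeast; compound exposure; growth scored against vehicle controls.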
# [2] = NCI Yeast Anticancer Drug Screen. Data for the wt1 strain (AID 149);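 also: 0% = growth of vehicle-treated wt1 cultures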; conditions: S. cerevisiae wt1 strain (SPY 50644) growth inhibition, active compounds read high
# Method in brief: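 The wt1 strain was treated with compounds, and growth was compared with vehicle-treated cultures to give inhibition.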
# [3] = NCI Yeast Anticancer Drug Screen. Data for the rad50EPP+ strain (AID 151);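 also: 0% = growth of vehicle-treated control cultures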; conditions: S. cerevisiae rad50 mutant strain, active compounds read high
# Method in brief: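 rad50EPP+ yeast treated with test compounds. Readout: growth vs vehicle control.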
# [4] = NCI Yeast Anticancer Drug Screen. Data for the rad50 strain (AID 155);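 also: 0% = growth of vehicle-only cultures of the same strain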; conditions: S. cerevisiae rad50 strain growth inhibition, active compounds read high
# Method in brief: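 Cells are treated with compound, grown, and their growth is then scored against vehicle-only cultures of the same repair-deficient yeast strain.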
# [5] = NCI Yeast Anticancer Drug Screen. Data for the mec2-1 strain (AID 157); conditions: S. cerevisiae mec2-1 strain, active compounds read high
# Method in brief: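 Growth inhibition is read against vehicle-treated controls after compound exposure of the mec2-1 yeast strain, which is defective in DNA damage repair or cell cycle control.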
# [6] = NCI Yeast Anticancer Drug Screen. Data for the rad14 strain (AID 159);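 also: 0% = growth of vehicle-treated control cultures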; conditions: S. cerevisiae rad14 strain growth inhibition, active compounds read high
# Method in brief: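 Readout: yeast growth inhibition, referenced to vehicle-only cultures. Strain bears a defined alteration in DNA damage repair.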
# [7] = NCI Yeast Anticancer Drug Screen. Data for the sgs1 mgt1 strain (AID 161);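 also: 0% = growth of cultures given vehicle only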; conditions: S. cerevisiae sgs1 mgt1 strain, active compounds read high
# Method in brief: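 Compounds are added to genetically altered yeast, and growth is compared with cultures given vehicle alone to give percent inhibition.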
# [8] = NCI Yeast Anticancer Drug Screen. Data for the CLN2oe strain (AID 163);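 also: 0% = growth of vehicle-only control cultures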; conditions: S. cerevisiae CLN2oe strain, active compounds read high
# Method in brief: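 Compound-treated yeast; growth vs vehicle ctrl = % inhibition. Genetically altered strain (cell-cycle control).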
# [9] = NCI Yeast Anticancer Drug Screen. Data for the cln2 rad14 strain (AID 165);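 also: 0% = growth equal to vehicle treated cultures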; conditions: S. cerevisiae cln2 rad14 strain, active compounds read high
# Method in brief: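 Growth inhibition, relative to vehicle-treated controls, is the read-out. The test organism is a yeast strain with defined genetic alterations, cln2 rad14.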
# [10] = NCI Yeast Anticancer Drug Screen. Data for the bub3 strain (AID 167); conditions: S. cerevisiae bub3 mutant strain, active compounds read high
# Method in brief: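 Part of a panel of yeast mutants defective in DNA damage repair or cell cycle regulation. Each strain is grown with compound, and inhibition is calculated relative to solvent-treated cultures.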
# [11] = NCI Yeast Anticancer Drug Screen. Data for the sgs1 strain (AID 173);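 also: 0% = growth of vehicle-only control cultures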; conditions: S. cerevisiae sgs1 mutant, active compounds read high
# Method in brief: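 Compounds applied to genetically altered yeast; growth compared with vehicle-treated cultures to give % inhibition.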
# [12] = NCI Yeast Anticancer Drug Screen. Data for the mlh1 rad18 strain (AID 175); conditions: S. cerevisiae mlh1 rad18 strain growth inhibition, active compounds read high
# Method in brief: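 Cells of a genetically altered yeast strain, deficient in DNA damage repair, were treated with compound. Their growth was then compared with that of vehicle-treated cultures to give inhibition.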
# [13] = at 5.0 µM (retest, dose inferred, filed as 0.5)
# [14] = at 50.0 µM (retest, dose inferred, filed as 5.0)
smiles,measurement,setting,value
CCNCC(=O)O[C@]1(CC)C(=O)OCc2c1cc1n(c2=O)Cc2cc3ccccc3nc2-1,growth inhibition,[1]; at 1.2 µM,38%
same,growth inhibition,[1]; at 3.7 µM,28%
same,growth inhibition,[1]; at 11.0 µM,20%
same,growth inhibition,[1]; at 33.0 µM,19%
same,growth inhibition,[1]; at 100.0 µM,16%
same,growth inhibition,[2]; at 1.2 µM,19%
same,growth inhibition,[2]; at 3.7 µM,12%
same,growth inhibition,[2]; at 11.0 µM,13%
same,growth inhibition,[2]; at 33.0 µM,2%
same,growth inhibition,[2]; at 100.0 µM,4%
same,growth inhibition,[3]; at 1.2 µM,35%
same,growth inhibition,[3]; at 3.7 µM,25%
same,growth inhibition,[3]; at 11.0 µM,9%
same,growth inhibition,[3]; at 33.0 µM,2%
same,growth inhibition,[3]; at 100.0 µM,-11%
same,growth inhibition,[4]; at 1.2 µM,22%
same,growth inhibition,[4]; at 3.7 µM,15%
same,growth inhibition,[4]; [13],72% (active)
same,growth inhibition,[4]; at 11.0 µM,17%
same,growth inhibition,[4]; at 33.0 µM,10%
same,growth inhibition,[4]; [14],90% (active)
same,growth inhibition,[4]; at 50.0 µM,86% (active)
same,growth inhibition,[4]; at 100.0 µM,-6%
same,growth inhibition,[5]; at 1.2 µM,35%
same,growth inhibition,[5]; at 3.7 µM,19%
same,growth inhibition,[5]; [13],4%
same,growth inhibition,[5]; at 11.0 µM,19%
same,growth inhibition,[5]; at 33.0 µM,6%
same,growth inhibition,[5]; [14],73% (active)
same,growth inhibition,[5]; at 50.0 µM,76% (active)
same,growth inhibition,[5]; at 100.0 µM,6%
same,growth inhibition,[6]; at 1.2 µM,11%
same,growth inhibition,[6]; at 3.7 µM,6%
same,growth inhibition,[6]; at 11.0 µM,-1%
same,growth inhibition,[6]; at 33.0 µM,6%
same,growth inhibition,[6]; at 100.0 µM,1%
same,growth inhibition,[7]; [13],31%
same,growth inhibition,[7]; [14],60%
same,growth inhibition,[7]; at 50.0 µM,57.5%
same,growth inhibition,[8]; at 1.2 µM,33%
same,growth inhibition,[8]; at 3.7 µM,30%
same,growth inhibition,[8]; at 11.0 µM,32%
same,growth inhibition,[8]; at 33.0 µM,22%
same,growth inhibition,[8]; at 100.0 µM,18%
same,growth inhibition,[9]; [13],15%
same,growth inhibition,[9]; [14],31%
same,growth inhibition,[9]; at 50.0 µM,25.6%
same,growth inhibition,[10]; at 1.2 µM,28%
same,growth inhibition,[10]; at 3.7 µM,1%
same,growth inhibition,[10]; [13],7%
same,growth inhibition,[10]; at 11.0 µM,14%
same,growth inhibition,[10]; at 33.0 µM,-2%
same,growth inhibition,[10]; [14],39%
same,growth inhibition,[10]; at 50.0 µM,40.8%
same,growth inhibition,[10]; at 100.0 µM,-6%
same,growth inhibition,[11]; at 1.2 µM,9%
same,growth inhibition,[11]; at 3.7 µM,15%
same,growth inhibition,[11]; at 11.0 µM,13%
same,growth inhibition,[11]; at 33.0 µM,5%
same,growth inhibition,[11]; at 100.0 µM,-21%
same,growth inhibition,[12]; [13],16%
same,growth inhibition,[12]; [14],47%
same,growth inhibition,[12]; at 50.0 µM,47.4%
